From PubChem BioAssay (Tox21)
Records with an inconclusive call do not appear. The source made the active and inactive calls. Unless noted, calls follow the shape of the dose curve; as a rule, active = well fitted curve in the direction sought with a large enough effect in the repeat runs; inconclusive = weak or mixed curves; inactive = no such curve, though single readings can be large; an effect the other way counts as inactive or inconclusive.

Experiments:
[1] = qHTS assay to identify small molecule agonists of the estrogen receptor alpha (ER-alpha) signaling pathway in the presence of an antagonist - cell viability counter screen (AID 1259386);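 also: series mostly up to about 92 µM; cells exposed to compounds for 22 h at 37 °C before the viability read; nearly all actives have a fitted effect of over 30% in size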
Procedure, shortened: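 VM7Luc4E2 cells (endogenous full-length ER-alpha, 4×ERE-luciferase) were held 5 days in phenol red-free medium with 10% charcoal-stripped FBS, plated, then given 10.0nM ICI-182,780 and compounds at 15 concentrations for 22hr at 37C; viability read by CellTiter-Fluor fluorescence.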

[2] = biological target: Progesterone receptor (Homo sapiens) (UniProt P06401); assay: qHTS assay to identify small molecule agonists of the progesterone receptor (PR) signaling pathway (AID 1346784; calls by dose curve; also: nearly all actives have a fitted effect of over 30% in size; also: potency is read from the fitted curve at half-maximal effect)
Sequence of Progesterone receptor (Homo sapiens) (P06401 whole entry, looked up): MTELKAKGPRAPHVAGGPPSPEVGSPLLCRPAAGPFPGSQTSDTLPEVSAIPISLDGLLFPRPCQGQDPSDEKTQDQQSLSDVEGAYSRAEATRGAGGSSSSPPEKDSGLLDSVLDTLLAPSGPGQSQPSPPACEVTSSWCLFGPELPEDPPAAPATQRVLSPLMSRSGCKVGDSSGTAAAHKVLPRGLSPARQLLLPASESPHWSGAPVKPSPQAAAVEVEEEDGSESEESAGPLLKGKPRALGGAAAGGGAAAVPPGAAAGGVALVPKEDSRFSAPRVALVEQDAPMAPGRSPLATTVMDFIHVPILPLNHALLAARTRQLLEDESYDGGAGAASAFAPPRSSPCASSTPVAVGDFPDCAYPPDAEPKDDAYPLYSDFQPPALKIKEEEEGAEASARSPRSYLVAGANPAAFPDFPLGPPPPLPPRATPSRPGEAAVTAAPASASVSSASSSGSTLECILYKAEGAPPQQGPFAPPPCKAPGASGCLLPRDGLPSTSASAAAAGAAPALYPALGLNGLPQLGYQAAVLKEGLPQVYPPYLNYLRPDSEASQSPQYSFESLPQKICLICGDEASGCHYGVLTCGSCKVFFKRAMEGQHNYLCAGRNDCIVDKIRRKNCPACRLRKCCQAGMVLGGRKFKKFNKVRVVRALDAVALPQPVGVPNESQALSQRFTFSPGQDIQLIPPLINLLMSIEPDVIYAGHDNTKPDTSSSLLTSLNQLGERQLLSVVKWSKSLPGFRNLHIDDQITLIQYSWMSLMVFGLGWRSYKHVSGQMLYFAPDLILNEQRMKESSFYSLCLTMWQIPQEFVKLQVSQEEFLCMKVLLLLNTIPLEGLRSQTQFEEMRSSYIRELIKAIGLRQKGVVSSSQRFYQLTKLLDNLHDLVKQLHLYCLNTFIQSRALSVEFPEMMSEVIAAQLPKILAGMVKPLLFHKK
Procedure, shortened: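 Agonist mode, quantitative HTS format in a HEK 293T line expressing a UAS-controlled beta-lactamase reporter; 16 hr compound exposure at 37C in 2% charcoal-stripped FBS, then LiveBLAzer B/G FRET fluorescence.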

[3] = biological target: Progesterone receptor (Homo sapiens) (UniProt P06401); assay: qHTS assay to identify small molecule antagonists of the progesterone receptor (PR) signaling pathway (AID 1346795; active = well fitted inhibition curve with a large enough effect in the signal ratio in the repeat runs, not every such curve was filed as active; the % refers to the signal ratio)
Procedure, shortened: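 HEK293T PR-UAS-bla reporter cells in charcoal-stripped serum (2%) received compound after a 6 hr settling period, followed by R5020 agonist at 1 nM final; 16 hr incubation preceded the FRET substrate step and fluorescence measurement.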

[4] = qHTS assay to identify small molecule antagonists of the progesterone receptor (PR) signaling pathway - cell viability counter screen (AID 1346798); also: series mostly up to about 92 µM; nearly all actives have a fitted effect of over 50% in size
Procedure, shortened: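 Same-well multiplex: after 16 hr at 37C with compound and R5020 stimulation, HEK293T cells carrying a UAS-bla reporter received LiveBLAzer substrate (2 hr RT), then CellTiter-Glo (30 min RT) for luminescent viability.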

[5] = qHTS assay to identify small molecule agonists of the progesterone receptor (PR) signaling pathway - cell viability counter screen (AID 1346799; calls by dose curve; also: nearly all actives have a fitted effect of over 45% in size)
Procedure, shortened: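 Counter screen for cytotoxicity: compound-treated PR-UAS-bla HEK293T cells (16 hr, 37C, 5% CO2) were assayed with CellTiter-Glo, luminescence measured after 30 min at room temperature.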

[6] = qHTS assay to identify small molecule antagonists of the TGF-beta/Smad signaling pathway - cell viability counter screen (AID 1346824); also: nearly all actives have a fitted effect of over 50% in size
Procedure, shortened: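 SBE-bla HEK 293T cells, incubated overnight, then compound plus 0.25 ng/mL TGF-beta1 (stock added) for 5 hr at 37 C. Viability was read in the same wells by CellTiter-Glo luminescence after 30 min at room temperature.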

[7] = qHTS assay to identify small molecule agonists of the TGF-beta/Smad signaling pathway - cell viability counter screen (AID 1346829); also: top concentration of the series differs between compounds; nearly all actives have a fitted effect of over 45% in size
Procedure, shortened: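 After overnight seating at 37 C and 5% CO2, reporter cells got compounds for 5 hr and FRET substrate for 2 hr; cell viability then came from CellTiter-Glo luminescence.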

[8] = qHTS assay to identify small molecule agonists of the TGF-beta/Smad signaling pathway (AID 1346859; active = well fitted activation curve with a large enough effect in the signal ratio in the repeat runs, not every such curve was filed as active; the % refers to the signal ratio; also: series mostly up to about 77 µM)
Procedure, shortened: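 Smad-responsive beta-lactamase reporter cells (HEK 293T) received compounds from DMSO stocks after overnight attachment, were incubated 5 hr, then treated 2 hr with FRET substrate before dual-emission fluorescence measurement (405 nm excitation).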

[9] = biological target: Thyrotropin-releasing hormone receptor (Homo sapiens) (UniProt P34981); assay: qHTS assay to identify small molecule antagonists of the thyrotropin-releasing hormone receptor (TRHR) signaling pathway (AID 1346877; active = well fitted inhibition curve with a large enough effect in the repeat runs, not every such curve was filed as active; also: series mostly up to about 51 µM)
Sequence of Thyrotropin-releasing hormone receptor (Homo sapiens) (P34981 whole entry, looked up): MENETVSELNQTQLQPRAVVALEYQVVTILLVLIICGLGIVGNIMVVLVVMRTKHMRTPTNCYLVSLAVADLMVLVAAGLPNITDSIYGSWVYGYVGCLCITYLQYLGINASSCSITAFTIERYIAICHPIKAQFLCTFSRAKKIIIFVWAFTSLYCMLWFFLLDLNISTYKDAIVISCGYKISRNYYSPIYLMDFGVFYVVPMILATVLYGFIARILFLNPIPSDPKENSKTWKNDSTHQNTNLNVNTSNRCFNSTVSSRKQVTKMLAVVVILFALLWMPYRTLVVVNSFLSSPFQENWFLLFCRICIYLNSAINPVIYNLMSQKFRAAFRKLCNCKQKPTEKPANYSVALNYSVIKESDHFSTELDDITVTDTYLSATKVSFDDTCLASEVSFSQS
Procedure, shortened: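 TRHR-expressing HEK293 cells were seeded, cultured 18 h at 37 °C, then loaded with calcium dye for 2 h. Compounds were pre-incubated 5 min at room temperature before 1 nM TRH (final) was added, and kinetic fluorescence was recorded for 3 min.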

[10] = biological target: Thyrotropin-releasing hormone receptor (Homo sapiens) (UniProt P34981); assay: qHTS assay to identify small molecule agonists of the thyrotropin-releasing hormone receptor (TRHR) signaling pathway (AID 1346891; calls by dose curve; also: series mostly up to about 58 µM)
Procedure, shortened: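 Agonist-mode calcium mobilisation screen: TRHR-transfected HEK293 cells cultured overnight (18 h), dye-loaded for 2 h at 37 °C, exposed to compounds, and monitored by fluorescence for 3 min.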

[11] = Human pregnane X receptor (PXR) small molecule agonists, qHTS cell viability counter screen (AID 1346977); also: nearly all actives have a fitted effect of over 50% in size
Procedure, shortened: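 Measures live-cell protease fluorescence (CellTiter-Fluor) in PXR-Luc HepG2 cells treated 24hr with compounds at 37C. Cells had 5hr to attach before pin transfer of DMSO solutions.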

[12] = Caspase-3/7 induction in HepG2 cells by small molecules, qHTS assay (AID 1346978); also: nearly all actives have a fitted effect of over 15% in size
Procedure, shortened: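 Wild-type HepG2 cells, 2,000/well, settled 5 hr at 37 C and 5% CO2, then compound-treated for 17 hr; caspase-3/7 activity read by luminescent Caspase-Glo 3/7 after 30 min at room temperature.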

[13] = Caspase-3/7 induction in CHO-K1 cells by small molecules, qHTS cell viability counter screen (AID 1346979); also: nearly all actives have a fitted effect of over 35% in size
Procedure, shortened: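 In the same wells as the caspase read, viability of compound-treated wild-type CHO-K1 cells was assessed using CellTiter-Fluor, added after 16hr at 37C and measured by fluorescence following 1hr further incubation.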

[14] = Caspase-3/7 induction in CHO-K1 cells by small molecules, qHTS assay (AID 1346980); also: nearly all actives have a fitted effect of over 15% in size
Procedure, shortened: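 Wild-type CHO-K1 cells exposed to compounds for 17hr at 37 C, 5% CO2. Caspase-3/7 activity then measured by Caspase-Glo 3/7 luminescence after 30min at room temperature.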

[15] = Caspase-3/7 induction in HepG2 cells by small molecules, qHTS cell viability counter screen (AID 1346981); also: series mostly up to about 92 µM; nearly all actives have a fitted effect of over 30% in size
Procedure, shortened: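 Wild-type HepG2 cells (2,000/well) were allowed to settle for 5 hr at 37 C, 5% CO2, then dosed with compounds in DMSO by pin transfer. After 16 hr at 37 C, CellTiter-Fluor was added and fluorescence read 1 hr later.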

[16] = biological target: Nuclear receptor subfamily 1 group I member 2 (Homo sapiens) (UniProt O75469); assay: Human pregnane X receptor (PXR) small molecule agonists, qHTS assay (AID 1346982); also: nearly all actives have a fitted effect of over 35% in size; also: potency is read from the fitted curve at half-maximal effect
Sequence of Nuclear receptor subfamily 1 group I member 2 (Homo sapiens) (O75469 whole entry, looked up): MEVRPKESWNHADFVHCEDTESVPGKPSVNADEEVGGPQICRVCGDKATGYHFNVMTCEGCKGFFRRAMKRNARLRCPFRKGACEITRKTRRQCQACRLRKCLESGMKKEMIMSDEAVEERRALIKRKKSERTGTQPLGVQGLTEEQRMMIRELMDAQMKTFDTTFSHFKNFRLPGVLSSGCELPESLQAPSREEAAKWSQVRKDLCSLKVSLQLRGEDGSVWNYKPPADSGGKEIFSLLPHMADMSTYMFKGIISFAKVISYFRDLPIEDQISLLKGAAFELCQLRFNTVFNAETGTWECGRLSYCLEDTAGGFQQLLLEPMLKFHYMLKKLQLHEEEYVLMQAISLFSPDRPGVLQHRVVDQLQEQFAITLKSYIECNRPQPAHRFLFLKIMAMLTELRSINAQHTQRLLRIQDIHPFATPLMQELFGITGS
Procedure, shortened: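 PXR-Luc HepG2 cells (CYP3A4 promoter-driven luciferase) were seeded in medium with 5% charcoal-stripped FBS, left 5 hr at 37 C, then exposed to compounds in DMSO for 24 hr. Luminescence was read after ONE-Glo addition.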

[17] = biological target: Cytochrome P450 2D6 (Homo sapiens) (UniProt P10635); assay: Cytochrome P450 Family 2 Subfamily D Member 6 (CYP2D6) small molecule antagonists: luciferase reporter qHTS assay (AID 1671196); also: series mostly up to about 120 µM; nearly all actives have a fitted effect of over 50% in size
Sequence of Cytochrome P450 2D6 (Homo sapiens) (P10635 whole entry, looked up): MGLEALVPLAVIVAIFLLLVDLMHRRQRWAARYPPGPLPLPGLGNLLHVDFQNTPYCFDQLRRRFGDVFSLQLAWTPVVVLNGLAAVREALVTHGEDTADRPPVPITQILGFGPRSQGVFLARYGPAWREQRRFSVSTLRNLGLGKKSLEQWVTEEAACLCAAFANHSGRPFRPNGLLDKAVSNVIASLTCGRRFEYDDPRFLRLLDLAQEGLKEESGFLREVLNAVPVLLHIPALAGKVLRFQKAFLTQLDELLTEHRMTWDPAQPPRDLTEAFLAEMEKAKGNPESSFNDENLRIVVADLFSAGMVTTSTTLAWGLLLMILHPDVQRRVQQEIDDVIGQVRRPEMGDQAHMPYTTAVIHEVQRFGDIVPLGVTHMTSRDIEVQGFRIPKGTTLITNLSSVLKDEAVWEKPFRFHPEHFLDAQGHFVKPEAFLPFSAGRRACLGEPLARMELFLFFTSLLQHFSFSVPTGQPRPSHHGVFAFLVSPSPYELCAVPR
Procedure, shortened: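 CYP2D6 enzyme–substrate mix was held with compound for 10 min at room temperature, then NADPH regeneration solution was added and the reaction ran 1 h at room temperature. Luciferin product was detected by luminescence after 20 min with detection reagent.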

[18] = biological target: Nuclear receptor subfamily 1 group I member 2 (Homo sapiens) (UniProt O75469); assay: CYP3A4 induction through human pregnane X receptor (PXR) by small molecules, qHTS assay (AID 1346984); also: nearly all actives have a fitted effect of over 40% in size
Procedure, shortened: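 DPX-2 cells (HepG2 co-transfected with PXR and CYP3A4 promoter-luciferase) treated with compounds 24 h at 37C; luciferin-IPA CYP3A4 substrate 3uM final added for 3 h, then One-Glo; luminescence read. qHTS format.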

[19] = biological target: Nuclear receptor subfamily 1 group I member 2 (Homo sapiens) (UniProt O75469); assay: Human pregnane X receptor (PXR) activation by small molecules, qHTS assay (AID 1346985); also: nearly all actives have a fitted effect of over 40% in size; also: potency is read from the fitted curve at half-maximal effect
Procedure, shortened: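 DPX-2 cells (HepG2 co-transfected with a PXR response element and a CYP3A4-promoter luciferase construct) were seeded at 2,000 per well, rested 5 hr at 37C, then exposed to DMSO-dissolved compounds for 24 hr. Activation was read as luciferase luminescence.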
% is scaled to controls: 0 for no effect and ±100 for the full control effect.

C=C(C)c1cccc(C(=C)C)c1
inactive: Potency [1] | Potency [2] | Potency [3] | Potency [4] | Potency [5] | Potency [6] | Potency [7] | Potency [8] | Potency [9] | outcome [10] | Potency [11] | Potency [12] | Potency [13] | Potency [14] | Potency [15] | Potency [16] | Potency [17]

CC(C)CCOC(=O)/C=C/c1ccccc1
inactive: Potency [1] | Potency [2] | Potency [3] | Potency [4] | Potency [5] | Potency [6] | Potency [7] | Potency [8] | Potency [9] | outcome [10] | Potency [11] | Potency [12] | Potency [13] | Potency [14] | Potency [15] | Potency [16] | Potency [17]

Cc1ccc(C(C)C)cc2c(C)ccc1-2
inactive: Potency [1] | Potency [2] | Potency [3] | Potency [4] | Potency [5] | Potency [6] | Potency [7] | Potency [8] | Potency [9] | outcome [10] | Potency [11] | Potency [12] | Potency [13] | Potency [14] | Potency [15] | Potency [18]
active: Potency [16] 10.6 µM | Potency [19] 22.4 µM

OC[C@H]1O[C@H](O[C@H]2O[C@H](CO)[C@@H](O)[C@H](O)[C@H]2O)[C@H](O)[C@@H](O)[C@@H]1O
inactive: Potency [1] | Potency [2] | Potency [3] | Potency [4] | Potency [5] | Potency [6] | Potency [7] | Potency [8] | Potency [9] | outcome [10] | Potency [12] | Potency [13] | Potency [14] | Potency [15] | Potency [16]

NC[C@H]1O[C@H](O[C@H]2[C@H](O[C@@H]3O[C@H](CO)[C@@H](O)[C@H]3O)C(O)[C@H](N)C[C@@H]2N)[C@H](N)[C@@H](O)[C@@H]1O (some centres undefined)
inactive: activity change, negative = cytotoxicity [1] 3.36% [at 8.39 µM] | activation [2] 14.9% [at 8.39 µM] | activity change, negative = inhibition [3] 0.98% [at 8.39 µM] | activity change, negative = cytotoxicity [4] 12.4% [at 8.39 µM] | activity change, negative = cytotoxicity [5] 9.53% [at 8.39 µM] | viability change, negative = cytotoxic [6] -16.4% [at 6.97 µM] | activity change, negative = cytotoxicity [7] 21.1% [at 6.97 µM] | activation [8] 6.05% [at 6.97 µM] | activity, negative = inhibition [9] 3.15% [at 4.65 µM] | activation [10] -0.179% [at 5.23 µM] | caspase activation [12] -1.04% [at 8.39 µM] | activity change, negative = cytotoxicity [13] 6.09% [at 8.39 µM] | caspase-3/7 activation [14] -0.0652% [at 8.39 µM] | activity change, negative = cytotoxicity [15] 8% [at 8.39 µM]

C#Cc1ccc(-c2ccccc2F)cc1
inactive: Potency [1] | Potency [2] | Potency [3] | Potency [4] | Potency [5] | Potency [6] | Potency [7] | Potency [8] | Potency [9] | outcome [10] | Potency [11] | Potency [12] | Potency [13] | Potency [14] | Potency [15] | Potency [16] | Potency [17]

Nc1nc(N)nc(-c2cc(Cl)ccc2Cl)n1
inactive: Potency [1] | Potency [2] | Potency [3] | Potency [4] | Potency [5] | Potency [7] | Potency [8] | Potency [9] | outcome [10] | Potency [11] | Potency [12] | Potency [13] | Potency [14] | Potency [15] | Potency [16] | Potency [18] | Potency [19]

O=C1OC2(c3ccc(O)cc3Oc3cc(O)ccc32)c2ccc(N=C=S)cc21
inactive: Potency [1] | Potency [3] | Potency [4] | Potency [5] | Potency [6] | Potency [7] | Potency [8] | Potency [11] | Potency [12] | Potency [14] | Potency [15] | Potency [16] | Potency [17]
active: Potency [2] 0.879 µM
